Source: PubChem (several laboratories)
Shown are actives, neighbours in structure and some others; about 9.6% of the full set was active somewhere.
PLAP act = activators of human placental alkaline phosphatase. activation fold at 20 µM. purified PLAP enzyme, luminescent substrate read-out; hits give high values. 96,000 compounds, 1.2% hits. P05187; in the data active means activation fold above about 2
Target sequence (P05187 whole entry, looked up): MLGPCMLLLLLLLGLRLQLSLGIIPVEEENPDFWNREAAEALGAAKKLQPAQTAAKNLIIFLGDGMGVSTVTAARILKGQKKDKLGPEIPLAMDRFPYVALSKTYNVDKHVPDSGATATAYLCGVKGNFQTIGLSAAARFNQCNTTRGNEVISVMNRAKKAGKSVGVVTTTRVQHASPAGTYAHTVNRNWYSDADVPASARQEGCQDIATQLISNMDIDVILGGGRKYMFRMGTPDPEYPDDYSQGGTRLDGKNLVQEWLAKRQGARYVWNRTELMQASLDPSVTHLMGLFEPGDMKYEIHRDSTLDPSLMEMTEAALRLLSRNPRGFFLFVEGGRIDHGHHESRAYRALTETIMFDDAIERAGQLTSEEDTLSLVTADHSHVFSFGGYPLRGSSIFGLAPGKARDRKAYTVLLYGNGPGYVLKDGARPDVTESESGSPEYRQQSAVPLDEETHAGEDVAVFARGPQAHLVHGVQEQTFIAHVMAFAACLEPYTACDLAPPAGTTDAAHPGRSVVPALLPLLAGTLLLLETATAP
PostGolgi ctrl = yeast control strain growth, post-Golgi counter-screen | efflux-deficient yeast background strain, growth absorbance A615, 16 h | inhibition, % at 10 µM | 98,000 compounds, 5% hits | AID 738
PostGolgi yeast = growth inhibition of a yeast mutant, post-Golgi transport screen; 98,000 compounds, 0.9% hits; post-Golgi transport phenotypic cell assay; inhibition, % at 10 µM;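 further: yeast cells grown in 1536-well plates; yeast grown about 18 h at 30C before absorbance read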
hDAT+cocaine = modulates human dopamine transporter uptake under cocaine. Q01959. LLC-PK1 hDAT cells, [14C]-dopamine uptake with cocaine IC80; actives deviate in either direction. B-score at 10 µM. 110,000 compounds, 1.3% hits;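 active means Z score or B-score, a plate-position-corrected score, falls beyond the plate's 99.7% confidence bounds, in either direction; inactive means both scores lie inside the 99.7% bounds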
Cav32 inh = inhibitors of human Cav3.2 T-type calcium channel. O95180. Cav3.2-expressing cells, Fluo-4 calcium fluorescence FDSS; hits give low values. B-score at 10 µM. 100,000 compounds, 4% hits;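 active means single-dose well whose peak fluorescence ratio is a statistical outlier from its plate by either plate-standardised score or position-corrected B-score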
Of the large screens only hits and unclear results are named; the others gave an inactive call. Unless noted, no stated cut-off is given here; in the data, active means inhibition above about 30%; inactive means the rest.

O=C(c1ccccc1)c1coc2ccc(O)c(Cl)c12	none
CN(C(=O)c1ccc2c(c1)C(=O)N(CCC1=CCCCC1)C2=O)C1CCCCC1	PostGolgi ctrl 34, Cav32 inh -6.1
O=C(CSc1nnc(COc2ccc(Cl)cc2)o1)N1c2ccccc2CCc2ccccc21	PostGolgi ctrl 30.7
CC1CCN(C(=O)CSCC(=O)Nc2nc(-c3cccs3)cs2)CC1	PostGolgi ctrl 64.6, Cav32 inh -5.69 (no result: PLAP act)
C=CCn1c(SCC(=O)N2CC(=O)Nc3ccccc32)nc2scc(-c3ccccc3)c2c1=O	Cav32 inh -7.17
Cc1cc(C(=O)NCc2ccccc2Br)no1	none
C#CCn1c(S(=O)(=O)Cc2ccc(OC)cc2)nc(-c2ccccc2)c1-c1ccccc1	Cav32 inh -5.14
OCC[C@H]1C[C@@H](O)[C@H](O)[C@@]2(CCCO2)O1	none (no result: PLAP act, PostGolgi ctrl, PostGolgi yeast)
COc1ccc(C2C(C#N)=C(N)Oc3cc4c(cc32)OCO4)cc1 (stereo not given)	Cav32 inh -4
Cc1nc2nc3c(cn2n1)C(=O)CC(C)(C)C3	none
CC(C)Oc1ccc(C2CNC(=O)C2)cc1 (stereo not given)	PostGolgi ctrl 33.2
Cc1ccc2[nH]c3c(=O)n(CCCN4CCN(C)CC4)cnc3c2c1	none
O=C(CCN1C(=O)c2ccccc2C1=O)N1CCC(c2ccccc2)C1 (stereo not given)	PostGolgi ctrl 31.9
CN(Cc1ccccc1)S(=O)(=O)c1ccc(NS(=O)(=O)Cc2ccccc2)cc1	Cav32 inh -3.8
Cn1cccc1C1Nc2ccccc2NC2=C1C(=O)CC(C)(C)C2 (stereo not given)	none
O=C(CNS(=O)(=O)c1cccs1)N1CCc2ccccc2C1	none (no result: Cav32 inh)
CC(=O)/C(C#N)=C1\NC(=O)C(Cc2ccc(C)c(C)c2)S1 (stereo not given)	none (no result: hDAT+cocaine)
O=C1c2ccccc2C(=O)N1n1c(=O)[nH]c2ccccc2c1=O	none
CCc1cc(C(=O)NNC(=S)Nc2ccccc2C)cs1	none (no result: PLAP act, PostGolgi ctrl, PostGolgi yeast)
CC(C)Cn1nc(NC(=O)C2CCCO2)c2cc3ccccc3nc21 (stereo not given)	none (no result: hDAT+cocaine, Cav32 inh)
COc1ccc(CNC(=O)C(C#N)c2nc3ccccc3nc2N2CCN(C)CC2)cc1 (stereo not given)	none
Cc1ccc(S(=O)(=O)Nc2cccnc2)cc1	none
C=Cn1ccnc1P(=S)(c1ccc2c(c1)c1ccccc1n2CC)c1nccn1C=C	Cav32 inh -5.2
CCOC(=O)CSc1nc2c(sc(=S)n2Cc2ccco2)c(=O)n1-c1ccc(F)cc1	none
CCNc1nc(NCC)nc(N/N=C/c2ccc([N+](=O)[O-])o2)n1	none
Cn1c(CSc2nnc(SCc3ccccc3)s2)nc2ccccc21	Cav32 inh -4.3
CCOC(=O)C1=NN(c2cccc(C)c2)C2(S1)SC(C(C)=O)=C(C)N2c1ccccc1 (stereo not given)	Cav32 inh -3.46
CCCC(=O)Nc1ccc(C(=O)NNC(=O)COc2ccc(Br)c(C)c2)cc1	none (no result: hDAT+cocaine, Cav32 inh)
COc1c(C)cc(Br)cc1C(=O)Nc1cccc(-c2nc3ncccc3o2)c1	PostGolgi ctrl 41
O=C(Nc1cccc(-c2nnc(-c3ccccc3)o2)c1)c1ccc(Br)o1	PostGolgi ctrl 37.6
COc1ccccc1NS(=O)(=O)c1ccc(C)c(C(=O)NCC2CCCO2)c1 (stereo not given)	none
CC1=C(C(=O)Nc2ccccc2)C(c2ccco2)C(C#N)=C(SCC(=O)OC(C)C)N1 (stereo not given)	Cav32 inh -4.9
N#CC1=C(N)Oc2cc(O)ccc2C1c1cccs1 (stereo not given)	none
COc1cccc(C(=O)OCCN2CCCCC2)c1	Cav32 inh -9.39 (no result: PLAP act, PostGolgi ctrl, PostGolgi yeast)
Cn1cccc1/C=N/n1c(-c2ccc(Cl)cc2Cl)n[nH]c1=S	PostGolgi ctrl 43
CS(=O)(=O)N1CCCC(c2nc(-c3ccc(S(=O)(=O)NCc4ccccc4)cc3)no2)C1 (stereo not given)	none
NC(=O)c1cccn1Cc1ccccc1Cl	none
COc1ccc(/C=N/NC(=O)c2nc(-c3ccccc3)cc(-c3ccccc3)n2)cc1	PostGolgi ctrl 31, Cav32 inh -7.2
O=c1c2ccccc2nc(SCc2nnc(-c3ccccc3Br)o2)n1-c1ccccc1	PostGolgi ctrl 39 (no result: PLAP act)
CCCCCCOC(=O)C(C#N)c1nc2ccccc2nc1N1CCCCC1 (stereo not given)	Cav32 inh -5.3
COc1ccc(-c2nc(-c3cccs3)c(-c3cccs3)[nH]2)cc1O	PostGolgi ctrl 30.6
CCC(=O)c1ccc(OCC(=O)Nc2nn3cnnc3s2)cc1	none
C/C=C/c1ccc(OCCn2cncn2)c(OC)c1	none
COc1nc(NC23CC4CC(CC(C4)C2)C3)nc(OC)n1	PostGolgi ctrl 34
COC(=O)c1cc(NC(=O)c2cccc(C(F)(F)F)c2)c(=O)oc1C/C=N/OCc1cccc(Cl)c1Cl	Cav32 inh -4.6
CCCn1c(-c2cccnc2Cl)nc2cc(Cl)c(Cl)cc21	PostGolgi ctrl 43.3
CCOc1ccc(N2CCn3c2nc2c3c(=O)n(CCc3ccccc3)c(=O)n2C)cc1	none (no result: PostGolgi ctrl, PostGolgi yeast, hDAT+cocaine, Cav32 inh)
COC(=O)c1ccc(C23CC4(C2)[C@H](CN(CC2CCCCC2)[C@@H]4c2ccccc2)C3c2ccc(Cl)nc2)cc1 (stereo not given in full)	none (no result: PLAP act, PostGolgi ctrl, PostGolgi yeast)
O=C(C1=C[C@@H](c2ccc(Br)cc2)C[C@@H](OCc2ccc(CO)cc2)O1)N1CCN(Cc2ccc3c(c2)OCO3)CC1	none (no result: PLAP act, PostGolgi ctrl, PostGolgi yeast)
O=C(Nc1ccc2nc(-c3cccnc3)[nH]c2c1)C12CC3CC(CC(C3)C1)C2	none (no result: PLAP act, PostGolgi ctrl, PostGolgi yeast)
Cc1ccc(NC(=S)NNC(=O)Cn2nc([N+](=O)[O-])cc2C)cc1	PLAP act 2
CCn1nccc1C(=O)Nc1ccc(Cl)cc1Cl	PostGolgi ctrl 32
CCOC(=O)C1=C(C)N(CCCC(=O)O)C(=O)NC1c1ccccc1OC(=O)c1cccs1 (stereo not given)	none (no result: PLAP act, PostGolgi ctrl, PostGolgi yeast)
COc1ccc(C(C)C)cc1S(=O)(=O)n1cnc(C)c1	none
Cc1nc(N)sc1-c1csc(Nc2ccccn2)n1	hDAT+cocaine 4.61
COc1ccc(Cn2c(C)c(C)c(C#N)c2NC(=O)Nc2cccc(Cl)c2)cc1	none
Cn1c(=O)c2c(nc(NCc3cccnc3)n2Cc2ccc(Cl)cc2)n(C)c1=O	Cav32 inh -7.19
Clc1cccc(Cl)c1Cn1c(-c2cccnc2Cl)nc2ccccc21	PostGolgi ctrl 50.3
O=C(Nc1ccc(N2CCN(C(=O)c3ccco3)CC2)c(Cl)c1)c1c(F)c(F)c(F)c(F)c1F	PostGolgi ctrl 63
C=CCN(CC=C)S(=O)(=O)c1ccc2nsnc2c1	none
O=C(c1ccco1)N1CCN(c2ccc(Cl)c(Cl)c2)CC1	Cav32 inh -4.1 (no result: PLAP act, PostGolgi ctrl, PostGolgi yeast)
O=C(Nc1ccon1)c1csc2c1CCCC2	PostGolgi ctrl 32.0
Cc1ccccc1OCCCn1c(=O)sc2ccccc21	none
CCOC(=O)N1CCC(N(C(=O)Nc2ccc(CC)cc2)C(C)CC)CC1 (stereo not given)	PostGolgi ctrl 30
CCN(CC)S(=O)(=O)c1cc(NC(=O)COC(=O)CCc2nc3ccccc3s2)ccc1C	Cav32 inh -4.81
CCCn1c2ccccc2c2nc3ccccc3nc21	PostGolgi ctrl 40
